# From PubChem BioAssay
# This is a sample that favours compounds with a hit; in the whole collection about 10% have one here.
# G9a block: inhibitors of human histone lysine methyltransferase G9a; 350,000 tested, 8.8% active; Potency, µM (doses to about 102 µM), usual class: inhibitors; Q96KQ7; AID 504332; G9a H3K9 monomethylation, AlphaScreen, 2 h; further: nearly all actives have a fitted effect of over 75% in size
#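 AlphaScreen detection with an anti-monomethyl H3K9 antibody quantified product after a 2 h room-temperature reaction containing 500 nM biotinylated H3K9 peptide, 20 µM SAM and 20 nM enzyme, which had been preincubated 15 min with compound.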
# L3MBTL1 inh: blocks human L3MBTL1; 230,000 tested, 0.66% active; Potency, µM (top dose mostly 57.1 µM), most hits filed as inhibitors; Q9Y468; AlphaScreen L3MBTL1–H3K9me1 peptide binding; further: nearly all actives have a fitted effect of over 60% in size
#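 First, the protein-peptide complex forms for 30 min at room temperature (L3MBTL1 50 nM, biotinylated H3K9me1 peptide 75 nM). Next, compounds are pin-transferred and incubated 30 min. Finally, AlphaScreen beads are added and read after 30 min.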
# BAZ2B inh: blocks human BAZ2B; AlphaScreen BAZ2B-H3K14Ac peptide displacement; 360,000 tested, 4.4% active; Potency, µM (series often up to 114 µM), most hits filed as inhibitors; further: nearly all actives have a fitted effect of over 60% in size
#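 BAZ2B 50 nM plus b-H3(5-23)K14Ac 50 nM, PBS pH 7.4/0.01% Tween-20, 30 min RT; compound added (max 110 uM), 30 min RT; streptavidin donor/Ni-chelate acceptor beads 10 ug/mL final, 20 min dark; AlphaScreen read.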
# HP1b binding inh: HP1-beta chromodomain-methylated histone interaction inhibition; 390,000 tested, 0.56% active; Potency, µM (doses to about 114 µM), most hits filed as inhibitors; AlphaScreen HP1-beta / biotin-H3K9me3 peptide binding; P83916; further: nearly all actives have a fitted effect of over 70% in size
#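 Compound inhibition of the preformed complex between 50 nM HP1-beta and 50 nM biotinylated H3K9me3 peptide was read by AlphaScreen. Buffer was PBS pH 7.4 with 0.01% Tween-20. Incubations ran 30 min at room temperature, with 10 ug/mL donor/acceptor beads.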
# JMJD2A Tudor inh: inhibitors of human JMJD2A Tudor domain; O75164; AlphaScreen JMJD2A-Tudor / H3K4me3 peptide binding; Potency, µM (titrated, usually from 114 µM), actives largely listed as inhibitors; 390,000 tested, 4.4% active; further: nearly all actives have a fitted effect of over 50% in size
# Target sequence (O75164 whole entry, looked up, the tested form may be a part): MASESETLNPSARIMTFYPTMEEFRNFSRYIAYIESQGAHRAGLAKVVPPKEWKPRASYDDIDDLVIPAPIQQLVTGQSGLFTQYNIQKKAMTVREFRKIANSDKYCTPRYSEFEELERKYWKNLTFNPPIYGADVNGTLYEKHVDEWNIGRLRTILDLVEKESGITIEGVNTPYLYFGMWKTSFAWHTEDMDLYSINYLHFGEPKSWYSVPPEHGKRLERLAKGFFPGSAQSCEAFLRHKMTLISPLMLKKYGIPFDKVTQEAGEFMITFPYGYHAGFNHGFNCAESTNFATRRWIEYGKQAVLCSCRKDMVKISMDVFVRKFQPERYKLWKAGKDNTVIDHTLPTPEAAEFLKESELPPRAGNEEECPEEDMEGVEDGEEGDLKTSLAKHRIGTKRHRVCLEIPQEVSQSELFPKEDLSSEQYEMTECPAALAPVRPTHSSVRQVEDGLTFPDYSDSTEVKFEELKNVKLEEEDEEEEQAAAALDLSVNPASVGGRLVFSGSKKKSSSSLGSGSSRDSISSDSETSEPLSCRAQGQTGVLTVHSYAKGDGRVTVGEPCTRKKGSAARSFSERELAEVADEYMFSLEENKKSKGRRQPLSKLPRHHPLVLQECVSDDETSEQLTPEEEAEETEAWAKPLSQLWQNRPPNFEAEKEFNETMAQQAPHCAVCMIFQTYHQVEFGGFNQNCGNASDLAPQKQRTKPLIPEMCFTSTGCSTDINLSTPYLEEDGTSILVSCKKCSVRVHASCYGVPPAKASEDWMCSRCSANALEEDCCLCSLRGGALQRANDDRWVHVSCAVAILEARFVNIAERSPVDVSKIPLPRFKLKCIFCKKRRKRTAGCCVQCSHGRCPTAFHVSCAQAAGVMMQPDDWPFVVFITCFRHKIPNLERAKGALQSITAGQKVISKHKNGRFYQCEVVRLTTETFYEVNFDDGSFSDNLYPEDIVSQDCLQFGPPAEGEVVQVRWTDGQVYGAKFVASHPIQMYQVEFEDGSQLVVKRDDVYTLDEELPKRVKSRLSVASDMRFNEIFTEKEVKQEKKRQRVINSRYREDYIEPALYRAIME
# GLS inhibitor: inhibitors of human glutaminase (GLS). O94925. GLS enzymatic activity, qHTS titration. Potency, µM (doses to about 45.5 µM), hits mostly inhibitors. 410,000 tested, 0.21% active. AID 624170
#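 hKGA in 45 mM KH2PO4 pH 8.2, 0.02% Tween-20 with pin-transferred compounds; 1 mM L-glutamine (stock) plus glutamate oxidase/HRP/Amplex Red coupling added. Fluorescence read initially and after 30 min at RT.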
# Hits are given with their value; . = inactive; ? = inconclusive; / = no result shown; [ ] = another dose, or the depositor's remark. The call rests on the fitted dose curve; in most records, active means well fitted curve in the direction sought with a large enough effect; inconclusive means small, poorly fitted or top-dose-only effect, or another doubt; inactive means no such curve, though single readings can be large; an effect the other way counts as inactive or inconclusive.
SMILES,G9a block,L3MBTL1 inh,BAZ2B inh,HP1b binding inh,JMJD2A Tudor inh,GLS inhibitor
COc1ccc(N2CCN(c3ncnc4sc(C(=O)NCC5CCCO5)c(C)c34)CC2)cc1 (configuration not stated),39.8µM,/,.,.,?,.
COc1ccc(N2CCN(c3ncnc4scc(-c5ccc(C)cc5)c34)CC2)cc1,25.1µM,/,11.2µM,?,25.1µM,.
COc1ccc(N2CCN(C(=O)CSc3ncnc4scc(-c5ccc(C)cc5)c34)CC2)cc1,/,/,/,?,?,.
O=C(NC1CC(=O)N(c2cccc(F)c2)C1)c1cc2ccccc2o1 (configuration not stated),.,/,.,.,.,.
COc1ccc(C2=Nn3c(nnc3-c3cc(OC)ccc3OC)SC2)c(OC)c1,/,/,/,/,79µM,/
C#CCOCCOCCOCCNc1nc(N2CCOCC2)nc(N2CCN(C(=O)[C@H]([C@@H](C)CC)n3cc(CCCCN)nn3)CC2)n1,50.1µM,.,?,.,?,.
Cc1ccc(C(=O)COC(=O)CCN2C(=O)C3C4CCC(C4)C3C2=O)cc1[N+](=O)[O-] (configuration not stated),.,/,.,.,.,.
Oc1cccc(/C=N/Nc2cc(N3CCOCC3)nc(N3CCOCC3)n2)c1,.,.,?,.,?,.
c1ccc(C2=Nn3c(nnc3-c3ccccn3)SC2)cc1,?,?,28µM,.,.,.
O=C(O)CNS(=O)(=O)c1cccc2nsnc12,.[12.7 µM],/,.,.,14µM,.
C=C1C(c2ccc(C)cc2)=CCc2cc(C)cc(C)c21,.,/,/,/,/,/
Cc1cccc(-c2noc(CN(C(=O)COc3ccc(Br)cc3C)C(C)C)n2)c1,.,/,.,.,.,.
COc1ccc(CN2CCSCC2)cc1C,10µM,/,79µM,?,8.9µM,.
Cc1nc(NCCc2ccccc2)c2oc3ccccc3c2n1,79.4µM,/,?,.,.,.
NC(=NCc1ccc(Cl)cc1Cl)NC(=O)c1nc(Cl)c(N)nc1N,.,/,/,/,/,/
O=C(NC1CCN(Cc2ccccc2)CC1)c1ccc(Cn2c(=S)[nH]c3ccc(N4CCOCC4)cc3c2=O)cc1,.,/,?,.,.,.
COc1cc2ccccc2cc1C(=O)Nc1cccc(-c2nc3cc(C)c(C)cc3o2)c1C,3.2µM,/,.,.,.,.
Cn1c2c(c(=O)[nH]c1=O)C(c1cccc(O)c1)C1=C(N2)c2ccccc2C1=O (configuration not stated),32µM,.,?,.,.,.
CCc1ccccc1NC(=O)CSc1nc2ncccc2o1,.,/,.,.,.,.
COc1ccc(/C=C2\SC(=S)N(CCC(=O)Nc3ccc(O)cc3)C2=O)cc1,.,.,.,.,.,.
CCOc1ccc(N(CC(=O)NC2CCCCC2)C(=O)Cn2nnc(-c3ccc(C)o3)n2)cc1,45µM,/,.,.,.,.
Cc1ccc(-c2nn(CC(=O)Nc3cccc(C(F)(F)F)c3)c(=O)c3ccccc23)cc1,.,/,.,.,.,.
Cc1nc(SCC(=O)N2CCN(c3ccccc3)CC2)n[nH]1,40µM,/,.,.,.,.
Cc1ccc(OCc2n[nH]c(=S)n2-c2ccccc2)cc1C,/,.,.,.,.,.
